PLAP activator = PLAP enzyme activators, biochemical, luminescence, HTS | hit rate 1.2% among 96,000 | purified PLAP enzyme, luminescent substrate read-out; hits give high values | Alkaline phosphatase, placental type (Homo sapiens), P05187 | activation fold at 20 µM; in the data active = activation fold above about 2
CYP2C19 act = human CYP2C19 activators, primary screen, biochemical, luminescence | Cytochrome P450 2C19 (Homo sapiens), P33261 | recombinant CYP2C19, luciferin-H EGE luminescence; hits give high values; 0 = fully inhibited enzyme, 1 = untreated enzyme | activation factor at 5 µM | 96,000 tested, under 10 active | AID 1025, 2008;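 active = activation factor of at least 2 at 5 µM in the primary screen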;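 also: 0 = wells with 2.5 mM tranylcypromine and 1 = vehicle-only wells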
Target sequence (P33261 whole entry, looked up): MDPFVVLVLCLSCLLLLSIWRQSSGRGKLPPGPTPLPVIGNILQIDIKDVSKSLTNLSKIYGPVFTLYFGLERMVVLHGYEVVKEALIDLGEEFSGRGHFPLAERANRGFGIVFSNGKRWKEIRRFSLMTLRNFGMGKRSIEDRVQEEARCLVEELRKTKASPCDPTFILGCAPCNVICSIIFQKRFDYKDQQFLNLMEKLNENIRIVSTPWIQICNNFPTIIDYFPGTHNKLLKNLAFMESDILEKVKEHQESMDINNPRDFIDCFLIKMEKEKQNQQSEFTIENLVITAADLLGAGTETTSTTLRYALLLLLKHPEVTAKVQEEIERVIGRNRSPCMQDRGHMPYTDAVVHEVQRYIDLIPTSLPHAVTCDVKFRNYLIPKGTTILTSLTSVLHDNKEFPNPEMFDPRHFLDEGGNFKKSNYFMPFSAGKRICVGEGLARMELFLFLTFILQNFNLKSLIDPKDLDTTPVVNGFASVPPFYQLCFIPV
CYP2C9 inhib = blockers of cytochrome P450 2C9 activity – biochemical, luminescence, ADME assay, primary screen; P11712; CYP2C9 Supersomes, luciferin-H conversion; inhibition, % at 5 µM; hit rate 20% among 96,000;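 active = blocking of liver enzyme CYP2C9 beyond about 50% at 5 µM, limit read from the data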
CYP2C19 inhib = blockers of cytochrome P450 2C19 activity – biochemical, luminescence, ADME assay, primary screen. P33261. CYP2C19 Supersomes, luciferin-H EGE luminescence, 30 min. inhibition, % at 5 µM. hit rate 21% among 96,000;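 active = CYP2C19 inhibition above a set limit at 5 µM in the primary screen, cut at about 50% in these data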;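 also: plate controls were negative control wells for no effect and 2.5 mM tranylcypromine positive control for full effect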
CYP2C9 act = human CYP2C9 activators, primary screen, biochemical, luminescence. Cytochrome P450 2C9 (Homo sapiens), P11712. recombinant CYP2C9, luciferin-H conversion; hits give high values; factor 1 = untreated enzyme, 0 = blocked. activation factor at 5 µM. hit rate 1.4% among 96,000. AID 1024, 2008;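 active = activation factor of 2 or more for CYP2C9 at a 5 µM dose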;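 also: 0 = sulfaphenazole-blocked wells and 1 = vehicle-only wells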
* marks the source's active call; other numbers are inactive results. Compounds with a hit are over-represented: about 31% of the library has one in this group of screens.

Screening COC(=O)c1sc(=S)n(-c2cccc(Cl)c2)c1N returned PLAP activator 1, CYP2C19 act 0.9, CYP2C9 inhib 9, CYP2C19 inhib 14 and CYP2C9 act 0.9.
O=C(CCCCCN1C(=O)c2ccccc2C1=O)Nc1nccs1 was read as PLAP activator 0.8, CYP2C19 act 0.9, CYP2C9 inhib 56*, CYP2C19 inhib 6 and CYP2C9 act 0.4.
`CS(=O)(=O)NCCSCc1ccco1` gave PLAP activator 1.4, CYP2C19 act 0.9, CYP2C9 inhib 15, CYP2C19 inhib 6 and CYP2C9 act 0.9.
Screening O=C(CSc1nnnn1C1CCCC1)N1CCCc2ccccc21 returned PLAP activator 1, CYP2C19 act 0.1, CYP2C9 inhib -8, CYP2C19 inhib 91* and CYP2C9 act 1.1.
COc1ccc(-n2c(Cc3cccn3C)nnc2SCC(=O)Nc2nc(C)cs2)cc1 was read as PLAP activator 1.1, CYP2C19 act 1, CYP2C9 inhib 23, CYP2C19 inhib 4 and CYP2C9 act 0.8.
For CCN(CC)c1ccc(NC(=O)CCCCCN2C(=O)c3ccccc3C2=O)cc1 the results were PLAP activator 1.2, CYP2C19 act 0.8, CYP2C9 inhib 76*, CYP2C19 inhib 19 and CYP2C9 act 0.2.
`CN1C(=O)c2cccc(NCCCCCCN3C(=O)c4ccccc4C3=O)c2C1=O` gave PLAP activator 1, CYP2C19 act 0.7, CYP2C9 inhib 75*, CYP2C19 inhib 32 and CYP2C9 act 0.3.
Screening O=C(Nc1ccc2oc(-c3ccc(Cl)c(Cl)c3)nc2c1)c1ncn[nH]1 returned PLAP activator 2.6*, CYP2C19 act 0.9, CYP2C9 inhib -6, CYP2C19 inhib 5 and CYP2C9 act 1.1.
CC1Cc2ccccc2N1C(=O)CSc1nnc(NC(=O)Cc2cccs2)s1 (centres undefined) was read as PLAP activator 1.1, CYP2C19 act 0.9, CYP2C9 inhib 6, CYP2C19 inhib 13 and CYP2C9 act 0.9.
For O=C1CCN(S(=O)(=O)c2ccccc2)C2CCCCC12 (centres undefined) the results were PLAP activator 1, CYP2C19 act 0.1, CYP2C9 inhib 36, CYP2C19 inhib 94* and CYP2C9 act 0.6.
For O=C(COc1ccccc1)Nc1nnc(-c2ccc(Cl)s2)o1 the results were PLAP activator 0.9, CYP2C19 act 0.9, CYP2C9 inhib 49, CYP2C19 inhib 13 and CYP2C9 act 0.5.
Screening Cc1ccc(CCNC(=O)C2CCC(=O)N2Cc2cccnc2)cc1 (centres undefined) returned PLAP activator 1.3, CYP2C19 act 0.4, CYP2C9 inhib 40, CYP2C19 inhib 59* and CYP2C9 act 0.6.
`CCOC(=O)Cc1nnc(Nc2cccc(C)c2)c2ccccc12` gave PLAP activator 1, CYP2C19 act 1, CYP2C9 inhib -7, CYP2C19 inhib -3 and CYP2C9 act 1.1.
`C=CCn1c(SCC(=O)Nc2ccc3c(c2)OCO3)nnc1-c1ccccc1O` gave PLAP activator 1.1, CYP2C19 act 0.6, CYP2C9 inhib 40, CYP2C19 inhib 42 and CYP2C9 act 0.6.
`Cc1cc(-n2nc(C)cc2C)nc(NS(=O)(=O)c2ccccc2)n1` gave PLAP activator 1.3, CYP2C19 act 1, CYP2C9 inhib 9, CYP2C19 inhib -2 and CYP2C9 act 0.9.
Screening Cc1ccc2nc(NC(=O)CSCC(=O)OCC(=O)c3ccc(Br)cc3)sc2c1 returned PLAP activator 0.9, CYP2C19 act 1, CYP2C9 inhib 20, CYP2C19 inhib 3 and CYP2C9 act 0.8.
O=C(CSCc1ccccc1Cl)NN=C1CCCCCC1 was read as PLAP activator 0.9, CYP2C19 act 0.4, CYP2C9 inhib 12, CYP2C19 inhib 63* and CYP2C9 act 0.9.
For CC1=C(C(=O)Nc2ccccc2)C(c2ccc(C)o2)n2c(s/c(=C\c3ccco3)c2=O)=N1 (centres undefined) the results were PLAP activator 1.3, CYP2C19 act 0.3, CYP2C9 inhib 85*, CYP2C19 inhib 69* and CYP2C9 act 0.1.
CC(=O)C1=C(O)C(=O)N(CCc2c[nH]c3ccccc23)C1c1cccc(O)c1 (centres undefined) was read as PLAP activator 0.9, CYP2C19 act 1, CYP2C9 inhib 46, CYP2C19 inhib 1 and CYP2C9 act 0.5.
Cc1cccc(-n2c(C)nc3sccc3c2=O)c1 was read as PLAP activator 1, CYP2C19 act 0.6, CYP2C9 inhib 2, CYP2C19 inhib 42 and CYP2C9 act 1.
Screening CCOC(=O)Cc1nc2ccccc2[nH]1 returned PLAP activator 1.4, CYP2C19 act 0.9, CYP2C9 inhib -13, CYP2C19 inhib 11 and CYP2C9 act 1.1.
Screening Cn1c(N)c(C(=O)COC(=O)Cc2ccsc2)c(=O)n(C)c1=O returned PLAP activator 1.1, CYP2C19 act 1, CYP2C9 inhib -7, CYP2C19 inhib -1 and CYP2C9 act 1.1.
Screening CCOC(=O)C1=C(C)N=C2SCCC(=O)N2[C@@H]1/C=C/c1ccccc1 returned PLAP activator 1.1, CYP2C19 act 0.7, CYP2C9 inhib 50, CYP2C19 inhib 33 and CYP2C9 act 0.5.
`Cc1ccnc(NC(=O)CCC(=O)N(CC(=O)NC2CCCCC2)c2ccc3c(c2)OCO3)c1` gave PLAP activator 1.3, CYP2C19 act 0.6, CYP2C9 inhib 75*, CYP2C19 inhib 41 and CYP2C9 act 0.2.
CCCCOC(=O)Nc1cc(OC)c(Cl)cc1OC was read as PLAP activator 1.2, CYP2C19 act 0, CYP2C9 inhib 61*, CYP2C19 inhib 98* and CYP2C9 act 0.4.
Screening Cc1cccc(-c2nnc(SCc3nc4ccccc4[nH]3)n2Cc2ccco2)c1 returned PLAP activator 1.6, CYP2C19 act 0.5, CYP2C9 inhib 70*, CYP2C19 inhib 54* and CYP2C9 act 0.3.
CC(NC(=O)c1ccc(Cl)cc1)c1nnc(SCc2ccc([N+](=O)[O-])cc2)n1C (centres undefined) was read as PLAP activator 1, CYP2C19 act 1, CYP2C9 inhib 3, CYP2C19 inhib 0 and CYP2C9 act 1.
`COc1ccc(NC(=O)C(NC(=O)c2ccccc2)C(C)C)cc1` (centres undefined) gave PLAP activator 1.2, CYP2C19 act 0.9, CYP2C9 inhib 11, CYP2C19 inhib 12 and CYP2C9 act 0.9.
`COc1ccccc1NC(=O)c1ccc(S(=O)(=O)N2CCOCC2)cc1` gave PLAP activator 1.5, CYP2C19 act 0.9, CYP2C9 inhib -249, CYP2C19 inhib 14 and CYP2C9 act 3.5*.
For COC(=O)C1=C(C(=O)c2ccc(C)cc2)C(c2ccc(OC)c(OC)c2)n2nnnc2N1 (centres undefined) the results were PLAP activator 1.1, CYP2C19 act 1.1, CYP2C9 inhib -23, CYP2C19 inhib -9 and CYP2C9 act 1.2.
`CCOc1cccc(-c2nnc3sc(COc4ccc(Cl)cc4)nn23)c1` gave PLAP activator 0.9, CYP2C19 act 0.9, CYP2C9 inhib 20, CYP2C19 inhib 11 and CYP2C9 act 0.8.

Assay outcomes (PubChem BioAssay)
